Screening data deposited in PubChem BioAssay by National Center for Advancing Translational Sciences (NCATS).
HP1b chromo inh: blocks HP1-beta chromodomain binding to methylated histone tails; AlphaScreen HP1-beta / biotin-H3K9me3 peptide binding; Potency, µM (series often up to 114 µM), actives largely listed as inhibitors; 0.56% of 390,000 active; AID 540317; also: nearly all actives have a fitted effect of over 70% in size
Target sequence (P83916 whole entry, looked up): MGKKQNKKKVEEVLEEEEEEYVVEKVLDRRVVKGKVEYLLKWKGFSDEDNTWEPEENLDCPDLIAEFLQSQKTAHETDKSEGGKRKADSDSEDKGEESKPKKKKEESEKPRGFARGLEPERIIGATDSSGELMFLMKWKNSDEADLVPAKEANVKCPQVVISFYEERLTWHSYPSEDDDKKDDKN
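AlphaScreen: HP1-beta (50 nM) preformed 30 min with biotin-H3(1-18)K9me3 peptide (50 nM) in PBS pH 7.4, 0.01% Tween-20. Compound added for 30 min at RT, then streptavidin donor/nickel chelate acceptor beads (10 ug/mL) for 30 min.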
PLK1 PBD block: blocks phosphopeptide binding to human PLK1 polo-box domain | P53350 | Plk1 PBD binding of FITC phosphopeptide, fluorescence polarization | Potency, µM, usual class: inhibitors | 2.8% of 360,000 active | AID 720504; also: series mostly up to about 57 µM; nearly all actives have a fitted effect of over 65% in size
JMJD2A Tudor inh: blocks the human JMJD2A Tudor domain; O75164; AlphaScreen JMJD2A-Tudor / H3K4me3 peptide binding; Potency, µM (titrated, usually from 114 µM), hits mostly inhibitors; 4.4% of 390,000 active; AID 504339; also: nearly all actives have a fitted effect of over 50% in size
BAZ2B block: BAZ2B (human) inhibition; Q9UIF8; AlphaScreen BAZ2B-H3K14Ac peptide displacement; Potency, µM (doses to about 114 µM), hits mostly inhibitors; 4.4% of 360,000 active; AID 504333; also: nearly all actives have a fitted effect of over 60% in size
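BAZ2B (50 nM) with biotin-H3(5-23)K14Ac peptide (50 nM) in PBS pH 7.4, 0.01% Tween-20, preformed 30 min, then compound 30 min at room temperature; top concentration 110uM. AlphaScreen streptavidin donor/nickel chelate acceptor beads (10 ug/mL final), 20 min dark, signal read.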
G9a block: G9a (human) methyltransferase inhibition. G9a H3K9 monomethylation, AlphaScreen, 2 h. Q96KQ7. Potency, µM (titrated, usually from 102 µM), most hits filed as inhibitors. 8.8% of 350,000 active; also: nearly all actives have a fitted effect of over 75% in size
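AlphaScreen read-out: biotin-H3K9 peptide (500 nM) methylation by 20 nM enzyme with 20 uM SAM, 2 h at room temperature after 15 min compound preincubation; anti-monomethyl H3K9 antibody plus donor/acceptor beads, 10 min dark.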
ALOX12 inh: blocks human arachidonate 12S-lipoxygenase; 1.1% of 580,000 active; Potency, µM (highest dose often 108 µM), most hits filed as inhibitors; purified 12hLO, xylenol orange hydroperoxide absorbance; P18054
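Purified human 12hLO at 150 nM in 25 mM Hepes, 0.01% Triton X-100, pH 7.0, preincubated 15 min at room temperature with compound. Reaction started with 40 uM arachidonic acid, 30 min at room temperature. Hydroperoxide measured by Fe-xylenol orange, 573/405 nm absorbance ratio.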
Numbers stand for hits; n = inactive; u = inconclusive; x = not tested or not shown; [ ] = remark or other dose. A selection: hits, their analogues and other compounds. The true share with any hit is near 9%. Calls follow the shape of the dose curve; as a rule, active = well fitted curve in the direction sought with a large enough effect; inconclusive = small, poorly fitted or top-dose-only effect, or another doubt; inactive = no such curve, though single readings can be large; an effect the other way counts as inactive or inconclusive.

SMILES | HP1b chromo inh | PLK1 PBD block | JMJD2A Tudor inh | BAZ2B block | G9a block | ALOX12 inh
Cc1ccccc1CC(=O)NC1CCN(C)CC1 | n | n | n | n | n | n
O=C(CC(=O)c1ccccn1)c1ccccc1 | n | n | 25.1µM | x | x | n
Nc1[nH]c(N=NC(=O)c2ccc(F)cc2)c2ccccc12 | n | n | n | u | n | n
O=C(CCS(=O)(=O)c1cc2c(cc1Cl)NC(=O)CO2)NCc1ccccc1 | n | 26.7µM | u | n | n | n
COC(=O)C1=C(C)N(c2ccc(OC)c(OC)c2)C(=O)/C1=C\c1ccco1 | n | n | n | 35.5µM | u | n
O=C(Nc1nc(-c2ccccn2)cs1)c1cc(Cl)ccc1[N+](=O)[O-] | u | 9.5µM | 56µM | 14µM | 5.6µM | u
CN(C)S(=O)(=O)Oc1cc(Cl)ccc1C(=O)Nc1ccc(F)cc1F | n | 24µM | u | n | n | n
CC(=O)c1ccc(NC(=O)Cn2cc3c(n2)CCCC3)cc1 | n | x | n | n | n | n
COc1ccc(-c2ccc(CCC(=O)O)n2CC(C)C)cc1 | n | n | n | u | u | u
COc1ccc(C2C(C#N)=C(N)N(N(C)C)C3=C2C(=O)CC(C)(C)C3)cc1OC (configuration not stated) | n | n | n | n | n | n
Cc1[nH]c2ccc(F)cc2c(=O)c1SC(F)(F)C(F)C(F)(F)F (configuration not stated) | n | n | n | n | 31.6µM | n
COc1ccccc1NS(=O)(=O)c1cc(N/C(=N/S(=O)(=O)c2ccccc2)c2ccc(F)cc2)ccc1Cl | x | n | x | x | x | n
Cc1oc(C)c2c(=O)cc(-c3ccc4c(c3)OCO4)cc(OC(=O)c3cccc(Cl)c3)c12 | n | x | n | n | u | u
Cc1ccc(S(=O)(=O)CCC(=O)c2ccc(F)cc2)cc1 | n | 10.6µM | n | n | n | n
CC(=O)N=c1sc(S(N)(=O)=O)nn1C | n | n | n | n | 13µM | n
COCCNC(=S)N(C)C1(c2ccccc2Cl)CCCCC1=O (configuration not stated) | n | n | n | n | 45µM | n
O=C1C(=O)N(CCN2CCOCC2)C(c2cccnc2)/C1=C(/O)c1ccccc1 (configuration not stated) | x | x | x | n | n[12.7 µM] | x
